NALP1 yeast inh – NALP1 inflammasome inhibitors in reconstituted yeast, colorimetric, S. cerevisiae, triplicate retest; S. cerevisiae NALP1/ASC/caspase-1 growth, X-gal OD620, 72 h; inhibition, % at 10 µM; 280,000 tested, 0.61% active; AID 2071, 2009; in the data active = inhibition mostly above about 24%, no sharp cut-off; inactive = mostly below about 32%
TIM10 inh – growth inhibitors of isogenic TIM10 control yeast, primary screen, counter-screen for tim10-1 yeast inhibitor project, luminescence, uHTS. S. cerevisiae TIM10 strain growth, BacTiter-Glo luminescence, 24 h. inhibition, % at 10 µM. 330,000 tested, 1.4% active;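 active = inhibition of 40% or more at the single tested concentration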;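 note: wild-type TIM10 isogenic control strain grown at permissive 25 °C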
PfHsp90 yeast 2 – growth inhibition of PfHsp90-expressing yeast, primary screen, antimalarial PfHsp90 inhibitor project, S. cerevisiae, BacTiter-Glo luminescence, single point, set 2; inhibition, % at 9.4 µM; BacTiter-Glo ATP, 48 h; yeast lacking PDR1 and PDR3 efflux regulators; AID 504621, 2011; 310,000 tested, 0.32% active;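 active = every replicate shows inhibition above about 80%, whatever the replicate mean, limit read from the data; inconclusive = mean inhibition reaches the set limit but some replicate falls short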;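 note: 0% = DMSO neutral controls and 100% = 20 µM radicicol positive controls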
tim10-1 inh – growth inhibitors of tim10-1 mutant yeast, primary screen, luminescence, uHTS; inhibition, % at 20 µM; 330,000 tested, 2.2% active; AID 463190, 2010; S. cerevisiae tim10-1 ts strain growth, BacTiter-Glo, 24 h;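 active = inhibition of at least 40%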;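 note: mutant grown at 25 °C; 0% = DMSO wells with yeast and 100% = wells holding no yeast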
NLRP3 yeast inh – NALP3 inflammasome inhibitors in reconstituted yeast, primary screen, luminescence, uHTS; inhibition, % at 10 µM; Yeast reconstituted NLRP3/ASC/caspase-1, beta-gal luminescence, 24 h; AID 2825, 2010; 330,000 tested, 0.39% active;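 active = inhibition of 50% or more; inactive = inhibition below 50%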;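 note: plate controls were induced DMSO wells for no effect and uninduced yeast grown without galactose for full effect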
tim23-1 inh – growth inhibitors of tim23-1 mutant yeast, primary screen, luminescence, uHTS; inhibition, % at 20 µM; AID 463212, 2010; 330,000 tested, 1.3% active; S. cerevisiae tim23-1 growth, BacTiter-Glo luminescence, 24 h;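 active = growth inhibition of the mutant yeast at or above 50%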;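 note: temperature-sensitive mutant grown at 25 °C; plate controls were DMSO-treated mutant yeast for no effect and medium wells lacking yeast for full effect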
tim10-1 conf – growth inhibitors of tim10-1 mutant yeast, confirmation, single concentration, luminescence, S. cerevisiae; shares compounds with tim10-1 inh; 7,400 tested, 56% active; S. cerevisiae tim10-1 ts strain growth, BacTiter-Glo, 24 h; inhibition, % at 20 µM;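 active = inhibition of yeast growth at or above a set limit in either of two repeat tests at 20 µM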;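 note: tim10-1 mutant grown at permissive 25 °C to find synthetic lethal compounds; 0% = DMSO yeast wells and 100% = medium wells without yeast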
* hit, by the source's call; ? = inconclusive; · = no result given. Hits are enriched below; roughly 4.1% of the tested compounds scored in any of these assays.

SMILES	NALP1 yeast inh	TIM10 inh	PfHsp90 yeast 2	tim10-1 inh	NLRP3 yeast inh	tim23-1 inh	tim10-1 conf
CC(=O)Nc1nc2ccccc2n1Cc1ccccc1Cl	-25	16	-28	46*	5	27	22
CCC(CC)NC(=O)Nc1cccc(C)c1C	8	-2	9	2	8	-2	·
Cc1ccc(C)c(NC(=O)CCC(=O)NN=C2CCCC2)c1	19	-1	-28	-21	6	-15	·
COc1cc(/C=C2\SC(=S)N(NC(=O)c3ccccc3O)C2=O)ccc1O	4	31	-6	44*	17	34	32*
O=C(CNC(=O)N1CC(=O)Nc2ccccc21)Nc1cc(Cl)ccc1Cl	-5	2	-19	6	14	12	·
COc1ccc(N=c2scc(-c3ccc(OC)cc3)n2CCO)cc1	4	9	12	41*	17	41	25
CC(C)C[C@H](NC(=O)OCC1c2ccccc2-c2ccccc21)C(=O)O	·	·	5	·	·	·	·
CC[C@@H](C)[C@H](NC(=O)OCc1ccccc1)c1nnc([C@@H](NC(=O)OCc2ccccc2)[C@@H](C)CC)o1	·	2	22	13	20	18	·
S=C(Nc1ccc(Oc2ccc(NC(=S)NC3CCCCC3)cc2)cc1)NC1CCCCC1	0	16	-56	12	20	21	·
CC(=C\c1ccco1)/C=C(\C#N)C(=O)NCCc1c[nH]c2ccccc12	18	38	19	43*	12	31	42*
CCOc1cccc(-c2nn3c(-c4ccco4)nnc3s2)c1	11	26	15	42*	4	13	25
CS(=O)(=O)N(CC(=O)N1CCCC1)c1cccc(F)c1	23	-4	11	-9	-7	-5	·
CC(/C=N/n1c(-c2cc(C)[nH]n2)n[nH]c1=S)=C\c1ccccc1	2	8	15	39	4	31	·
CCc1cc2c(C)cc(=O)oc2cc1OC(=O)C1CCCN1C(=O)OC(C)(C)C (centres undefined)	-22	23	·	46*	11	3	21
COc1ccc(-c2nnc(N3CCOCC3)c3ccccc23)cc1	-11	-1	11	-6	15	3	·
CC(C)(C)c1ccc(S(=O)(=O)CC(O)CSc2nc3c(cc2C#N)CCCC3)cc1 (centres undefined)	1	37	-5	40*	5	7	25
CCc1cc(-c2n[nH]c(=S)n2CC)cs1	18	7	0	14	17	34	·
O=c1c2[nH]c3ccc(F)cc3c2nc2n1CCCS2	12	18	16	41*	29	32	23
O=C(COc1ccc(Cl)cc1Cl)N1CCNC1=O	·	-12	-4	-1	24	3	·
CCC1CCCCN1Cc1cc(OC)c(O)c([N+](=O)[O-])c1 (centres undefined)	10	4	·	43*	-73	-1	14
c1ccc(CN2CCC(N3CCN(Cc4ccc5c(c4)OCO5)CC3)CC2)cc1	·	-2	1	-16	7	-23	·
Cc1c(/C=C/C(=O)c2ccccc2)cnn1C	7	21	5	33	3	33	·
Cc1cc(C)nc(Sc2ccc([N+](=O)[O-])cc2[N+](=O)[O-])n1	2	9	-27	47*	-1	43	30*
CCCc1cc(-c2n[nH]c(=S)n2C(C)c2ccccc2)cs1 (centres undefined)	2	14	-114	48*	11	45	19
CC(Oc1ccccc1F)C(=O)NNC(=O)CC(C)c1ccccc1 (centres undefined)	·	1	-3	-2	10	-9	·
SMILES	NALP1 yeast inh	TIM10 inh	PfHsp90 yeast 2	tim10-1 inh	NLRP3 yeast inh	tim23-1 inh	tim10-1 conf
Cn1c(=O)c2c(ncn2CC(=O)Nc2cc(S(=O)(=O)N3CCCCC3)ccc2Cl)n(C)c1=O	·	-13	·	-1	14	11	·
COC(=O)c1c(-c2ccc(Br)cc2)noc1N	-6	31	·	46*	33	16	29
CSc1ncc(Cl)c(C(=O)Nc2ccc(C)c(C)c2)n1	8	8	-26	26	7	24	·
COc1ccc(CNC(=O)CNC(C)c2ccc(F)cc2)cc1 (centres undefined)	9	-6	22	8	24	5	·
O=C(Cn1c(-c2ccccc2)noc1=O)Nc1ccc(S(=O)(=O)N2CCOCC2)cc1	23	3	0	8	5	2	·
CCN(CC)S(=O)(=O)c1ccc(N2CCCC2)c(NS(=O)(=O)c2ccc(F)cc2)c1	1	4	13	40*	0	28	16
COc1cc(C(c2c(C)[nH][nH]c2=O)c2c(C)[nH][nH]c2=O)ccc1OC(C)C	13	35	13	40*	6	31	42*
O=C(Nc1cc2c3c(c1)CC(=O)N3CCC2)C1CC1	·	5	-1	12	10	18	·
CSc1ccccc1C(=O)Nc1nc2ccccc2[nH]1	-1	2	9	13	15	4	·
COc1cc2c3c(c1)/C(=C1/SC(NC(C)=O)=NC1=O)C(=O)N3C(C)(C)C=C2C	8	30	35	62*	10	45	56*
COc1cc(/C=N/O)cc(Br)c1OCc1ccc(Cl)cc1	20	20	6	44*	16	-5	28
COc1ccc(C(=O)N2CCCC(CO)(Cc3ccccc3C)C2)o1 (centres undefined)	15	9	-9	48*	4	19	25
COc1cccc(-c2nc(C#N)c(N3CCN(C(=O)c4ccco4)CC3)o2)c1	12	3	4	23	28	33	·
COCCN(C(=S)Nc1ccc(OC)cc1)C(C)c1cccs1 (centres undefined)	22	22	-26	41*	6	36	25
COc1ccc(-c2oc3ccc(N4CCOCC4)cc3c2C#CC2(O)CCCCC2)cc1	·	23	-4	41*	0	36	12
Cc1cccc(C(=O)OCC(=O)NCc2cccs2)c1	-2	8	-4	20	32	27	·
Cc1ccc(C(=O)/C=C\C(=O)c2ccc(C)cc2)cc1	66	·	-12	·	·	·	·
c1ccc(-c2noc(CN3CCN(C(c4ccccc4)c4ccccc4)CC3)n2)cc1	8	29	-16	45*	7	19	12
CC(=O)Nc1ccc(NC(=O)COC(=O)c2ccc(S(=O)(=O)N(C)c3ccccc3)cc2)cc1	·	·	-41	·	·	·	·
